Source: PubChem
LASV entry inh: qHTS for Inhibitors of binding or entry into cells for Lassa Virus | Lassa virus pseudotyped entry inhibition, cell-based qHTS | Potency, µM (series often up to 49.2 µM), without a hit: at the highest dose activity change, negative = inhibition, actives largely listed as inhibitors | 4.1% of 18,000 active | AID 720533, 2013
MARV entry inh: qHTS for Inhibitors of binding or entry into cells for Marburg Virus; 6.5% of 18,000 active; Potency, µM (doses to about 49.2 µM), for the others: top-dose activity change, negative = inhibition, actives largely listed as inhibitors; Marburg virus pseudotype entry/binding inhibition, cell-based
Active calls of the source: *; ? = inconclusive; . = no result given; ! = not active in a repeat; [ ] = remark or other dose. Most compounds without a hit are left out; they make up all but 7.1% or so of the library. Calls follow the shape of the full dose curve; tested in HEK293 cells. % is scaled to controls: 0 for no effect and ±100 for the full control effect; potency is read from the fitted curve at half-maximal effect.

SMILES | LASV entry inh | MARV entry inh
O=C(C1CCCCC1)N1C[C@@H](O)[C@@H](n2cc(C3CC3)nn2)C[C@@H]1c1ccc(Cl)cc1 | 11% | -19%
COC(=O)C1(C(=O)OC)C/C=C\C/C=C\c2ccccc2[C@@H]1C[N+](=O)[O-] | 5% | 4%
CC(C)(C)c1ccc([C@@H](O)CCCN2CCC(C(O)(c3ccccc3)c3ccccc3)CC2)cc1 | 6.3µM* | ?
CC(C)(c1ccc(OCC2CO2)cc1)c1ccc(OCC2CO2)cc1 (stereo not given) | 8.9µM*! | 7.1µM*!
c1ccc(N2CCN(CCCOc3ccc4c(c3)OCO4)CC2)cc1 | -2% | 2%
CC(CCC(=O)OC[C@H]1O[C@H](C#Cc2ccccc2)C=C[C@H]1Oc1ccc(C)cc1)=NOC[C@@H](O)[C@H]1O[C@@H]2OC(C)(C)O[C@H]2[C@@H]1O | . | -2%[8.59 µM]
CN1CCN(C2=Nc3ccccc3Oc3ccc(Cl)cc32)CC1 | -6%[17.8 µM] | ?
CCCCn1c(C)cc2c(c1=O)[C@H]1O[C@](c3ccsc3)(Cc3ccccc31)O2 | 11%[8.59 µM] | ?
COc1cc(N)c(Cl)cc1C(=O)CCC1CCN(CCNS(C)(=O)=O)CC1 | ? | 32µM*!
CCC[C@H]1CN(c2ccc(OC)cc2)C(=O)[C@H]1CC(=O)NC | -14% | ?
COc1ccccc1CNc1nc(-c2ccccc2CN(C)C)nc2ccccc12 | ? | 11µM*
O=C(NN=C1C[C@@H](O)[C@H](O)[C@H]2[C@@H]3C(=O)N(c4cccc(Oc5ccccc5)c4)C(=O)[C@@H]3CC[C@H]12)OCc1ccccc1 | . | 4%[8.59 µM]
CCn1c(-c2nonc2N)nc2c(C#CC(C)(C)O)ncc(OC3CCNCC3)c21 | . | 4µM*
CCN1CCN(c2cc(-c3ccc(F)cc3)c3c(n2)CCCCCC3)CC1 | 13µM* | 7.9µM*
CCCCC/C=C\C/C=C\C/C=C\C/C=C\CCCC(=O)NCC(=O)O | ? | -56%
COc1ccc(CN2CCCC(c3nc(-c4ccncc4)ncc3-c3ccccc3)C2)c(OC)c1OC (stereo not given) | -15% | ?
CC(CCN1CCc2nc(-c3ccccc3)c(-c3ccccc3)cc2C1)=NOC[C@@H](O)[C@H]1O[C@@H]2OC(C)(C)O[C@H]2[C@@H]1O | 17%[8.59 µM] | 26%[8.59 µM]
Cc1cnc(C)c(-c2ccc(F)c3c2OC(CNC(=O)/C=C/c2cccs2)C3)n1 (stereo not given) | ? | -27%
COCCOC(=O)C1=C(C)NC(C)=C(C(=O)OC(C)C)[C@@H]1c1cccc([N+](=O)[O-])c1 | -23% | -26%
C=CCN1Cc2ccccc2Oc2ccc(Cl)cc2S1(=O)=O | 42% | 9%
OC[C@@H](O)COc1cccc2ccccc12 | -4% | -8%
C[C@H]1O[C@@H](O[C@H]2[C@@H](O)C[C@H](O[C@H]3[C@@H](O)C[C@H](O[C@H]4CC[C@@]5(C)[C@H](CC[C@@H]6[C@@H]5CC[C@]5(C)[C@@H](C7=CC(=O)OC7)CC[C@]65O)C4)O[C@@H]3C)O[C@@H]2C)C[C@H](O)[C@@H]1O | ? | 0.089µM*
COC(=O)[C@@H]1CC[C@H](C)[C@@H](c2ccc(C)cc2)N1C(=O)c1ccc(C=NOC[C@@H](O)[C@H]2O[C@@H]3OC(C)(C)O[C@H]3[C@@H]2O)cc1 | . | 28%[8.59 µM]
COC(=O)[C@H](CC(C)C)NC(=O)c1ccc(NC[C@@H](N)CS)cc1-c1cccc2ccccc12 | 11µM* | 11µM*
CC12CC3CC(C)(C1)CC(N)(C3)C2 | 35µM*! | -11%
SMILES | LASV entry inh | MARV entry inh
C#CCCCON=C1C[C@@H](O)[C@@H](O)[C@@H]2[C@H]3C(=O)N([C@@H](C)c4ccccc4)C(=O)[C@@H]3CC[C@H]12 | 9%[8.59 µM] | ?
O=C1C(=O)c2ncccc2-c2cccnc21 | 2.5µM* | ?
COc1cc2c(cc1OC)[C@@H]1O[C@](c3ccsc3)(C2)OC2=C1C(=O)CC(C)(C)C2 | -11%[8.59 µM] | -12%[8.59 µM]
CN1C[C@H](C(=O)N[C@]2(C)O[C@@]3(O)[C@H]4CCCN4C(=O)[C@H](Cc4ccccc4)N3C2=O)C[C@H]2c3cccc4[nH]cc(c34)C[C@@H]21 | 3% | 31%
CC(CN1c2ccccc2Sc2ccc(S(=O)(=O)N(C)C)cc21)N(C)C (stereo not given) | -5% | ?
Nc1ccn([C@@H]2O[C@H](CO)[C@@H](O)C2O)c(=O)n1 (stereo not given in full) | 7.1µM* | 5µM*
CCCCCC(=O)N1C[C@@H](O)[C@H](n2cc(C3CC3)nn2)C[C@H]1c1ccc(Cl)cc1 | 14% | ?
COc1cc(=O)n2c(c1C(=O)N(C)Cc1nonc1C)CCN(Cc1cc(F)ccc1F)CC2 | -27% | -8%
COC1=C[C@H](C(=O)NC2CCN(Cc3ccccc3)CC2)[C@H](C)[C@@H](c2ccccc2)CC1=O | 18%[8.59 µM] | 9%[8.59 µM]
O=C(C1CCCCC1)N1C[C@H](O)[C@H](n2cc(C3CC3)nn2)C[C@@H]1c1ccccc1 | 2% | 22%
O=C1[C@H]2[C@@H]3[C@@H](O)[C@H](O)CC(=NOCc4ccccc4)[C@@H]3CC[C@H]2C(=O)N1C[C@@H]1CCCO1 | 9%[8.59 µM] | 6%[8.59 µM]
CCc1cc2c(nc1CC)CCN(CCC(C)=NO[C@@H](C)c1cn([C@H](CO)Cc3ccccc3)nn1)C2 | 16%[8.59 µM] | -27%[8.59 µM]
CCC(OC(C)=O)C(CC(C)NC)(c1ccccc1)c1ccccc1 (stereo not given) | 40µM* | 7.9µM*
Cc1ccc(CN2[C@@H](CC(C)C)COc3c(Cl)cccc3S2(=O)=O)cc1 | -8% | -26%
CC1O[C@@H](O[C@@H]2C(O)C[C@H](O[C@@H]3C(O)C[C@@H](OC4CC[C@@]5(C)C6CC[C@]7(C)C(C8=CC(=O)OC8)CC[C@@]7(O)C6CC[C@@H]5C4)OC3C)OC2C)CC(O)[C@H]1O (stereo not given in full) | 0.28µM* | 0.22µM*
CC(=O)[C@]12C[C@@H]3CCCN(C(=O)N[C@@H]1c1ccccc1)[C@@H]32 | -7%[8.59 µM] | 0%[8.59 µM]
CC(C)c1ccc2c(N=Nc3ccc(S(N)(=O)=O)cc3)c(O)[nH]c2c1 | 23% | ?
COC(=O)CC=C[C@@H](C)[C@@H](C=NOC[C@@H](O)COCc1ccco1)NS(=O)(=O)c1ccc(C)cc1 | -16%[8.59 µM] | 21%[8.59 µM]
CCOC(=O)C1=C(CCl)NC(=O)N(C(C)=O)C1c1ccccc1 (stereo not given) | . | -22%[8.59 µM]
C[C@H]1CN(CCc2ccccc2)C(=O)[C@H]1CC(=O)Nc1ccc(Br)cc1 | . | -8%
COC(=O)C1=C(C)N(Cc2ccccc2)C(=NCCc2ccccn2)NC1c1cccc(F)c1 (stereo not given) | -8%[8.59 µM] | -21%[8.59 µM]
C=C1CN2C(=NC(c3ccccc3)C(C(=O)OC)=C2C)O1 (stereo not given) | -4%[8.59 µM] | 0%[8.59 µM]
COc1ccc(CN2CCCC(c3nc(-c4ccncc4)ncc3-c3ccccc3C)C2)c(OC)c1 (stereo not given) | 18µM* | 3.5µM*
CC(CCC(=O)OC[C@H]1O[C@H](C#Cc2ccccc2)C=C[C@H]1Oc1ccc(C)cc1)=NO[C@H](C)c1cn([C@@H]2COC[C@@H]2O)nn1 | . | 0%[8.59 µM]
C=C(C)[C@]12C[C@@H](C)[C@@]34O[C@](Cc5ccccc5)(O[C@@H]1[C@@H]3C=C(COC(=O)Cc1ccc(O)c(OC)c1)C[C@]1(O)C(=O)C(C)=C[C@@H]41)O2 | ? | 16µM*
SMILES | LASV entry inh | MARV entry inh
COC(=O)[C@H]1[C@@H](c2ccccc2)NC(=O)N(Cc2ccccc2)[C@@H]1C | -1%[8.59 µM] | ?
c1ccc(COC[C@H]2CO2)cc1 | 4% | 10%
C#CCN(C[C@H](NC(=O)OC(C)(C)C)C(C)C)S(=O)(=O)c1ccc(Br)cc1F | 11% | -2%
CN(C)CCCc1cc(C(=O)Nc2ccc(-c3ccncc3)cc2)ccc1O | 35µM*! | 6.3µM*
COC(=O)C1=C(C)N(Cc2ccccc2)C(=NCc2cc(OC)c(OC)c(OC)c2)NC1c1cccc(F)c1 (stereo not given) | . | -17%[8.59 µM]
CC(CN1CCc2nnc(CNC(=O)c3cccc(F)c3)n2CC1)c1ccccc1 (stereo not given) | 0% | -9%
O[C@H]1CN(Cc2cccs2)[C@@H](c2ccccc2)C[C@H]1n1cc(C2CC2)nn1 | 7% | -18%
COC(=O)N[C@H](c1ccccc1)C(C(=O)OC)C(=O)OC | 28%[8.59 µM] | 28%[8.59 µM]
O=c1[nH]c(=O)n([C@@H]2O[C@H](CO)[C@@H](O)[C@H]2O)cc1F | 10µM* | ?
CC#CCN1C(=O)NC(c2ccccc2)C(C(=O)OCC)=C1c1ccccc1 (stereo not given) | -16%[8.59 µM] | 7%[8.59 µM]
CC(CCN1CCc2nc(-c3ccccc3)c(-c3ccccc3)cc2C1)=NO[C@H](C)CN1CCCCc2nc(C)c(C)cc21 | 7%[8.59 µM] | 25%[8.59 µM]
CN1C[C@H](CNC(=O)OCc2ccccc2)C[C@@H]2c3cccc4c3c(cn4C)C[C@H]21 | ? | 14µM*!
Cc1[nH]ccc2c1[nH]c1cc(=O)ccc12 | ? | 13µM*
